The source of these data is the supplement of paper PMC8183993.

“And” between values parts separate entries of the source, which are not always exact repeats. Equal entries are not always repeated. Structures can show the parent of a compound that is named as a salt. ± gives the standard deviation of the averaged measurements. Whole data set: some 3,200 compounds, median “nuclei count (viability) relative to DMSO” near 99, cut for the lowest 2% near 16. What follows is part of a selection rich in the lowest values, with near analogues and random picks from the rest.

This test concerns U2OS. As to the kind of experiment: nuclei count (viability) relative to DMSO (% of DMSO); higher = more viable cells. Conditions: 10 µM; 24 h. How it is done:
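Primary image-based screen in U2OS cells: compounds at 10 uM for 24 h, then a 1 h o-propargyl-puromycin (OPP) pulse, click labelling, and high-throughput microscopy. Mean cytoplasmic OPP intensity and nuclei count were normalised to DMSO wells within each plate (DMSO = 100) and averaged over triplicate plates.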
Turning to `C1=N/C2=N/c3ccc(OCCN4CCCC4)c(c3)COC/C=C/COCc3cccc(c3)C(=C1)N2` [Pacritinib (SB1518)], the nuclei count is 16.7.

As to `Cn1c(CNc2ccc(C(=N)N)cc2)nc2cc(C(=O)N(CCC(=O)O)c3ccccn3)ccc21` [BIBR 953 (Dabigatran etexilate, Pradaxa)], the nuclei count worked out at 108.

Compound `N=C(N)NC(=N)Nc1ccccc1` [1-Phenylbiguanide hydrochloride] had a nuclei count of 95.6.

As to `Cn1cc(C2=C(c3ccc(Cl)cc3Cl)C(=O)NC2=O)c2ccccc21`, the nuclei count is 94.8 and 92.7.

With `CN(C)CCCn1cc(C2=C(c3c[nH]c4ccccc34)C(=O)NC2=O)c2ccccc21`, the nuclei count was 55.6 and 47.3.

As for `Cn1cc(C2=C(c3cn(CCCSC(=N)N)c4ccccc34)C(=O)NC2=O)c2ccccc21` [Ro 31-8220 Mesylate], the nuclei count is 29.7.

`Cn1cc(C2=C(c3cn(CCCSC(=N)N)c4ccccc34)C(=O)NC2=O)c2ccccc21` [Ro 31-8220 mesylate] showed a nuclei count of 10.6.

`O=C(O)CCC/C=C\C[C@@H]1CO[C@H](C(F)(F)F)O[C@@H]1c1ccccc1O` yielded a nuclei count of 102.

In turn, `O=C(O)CNC(=O)C(CS)Cc1ccccc1` (racemic) [DL-Thiorphan] had a nuclei count of 113.

`CNC(C)C1CCC(N)C(OC2C(N)CC(N)C(OC3OCC(C)(O)C(NC)C3O)C2O)O1` (stereo not drawn) [Gentamycin sulfate (Gentacycol)] had a nuclei count of 79.5.

`CC(C)c1noc(N2CCC(COc3ccc(-c4ccc(S(C)(=O)=O)cc4)nc3)CC2)n1` yielded a nuclei count of 109.

Regarding `C=C(NC(=O)C(=C)NC(=O)c1csc(C2=N[C@@H]3c4csc(n4)[C@H]4NC(=O)c5csc(n5)[C@H]([C@](C)(O)[C@@H](C)O)NC(=O)[C@H]5CSC(=N5)/C(=C/C)NC(=O)[C@H]([C@@H](C)O)NC(=O)c5csc(n5)[C@]3(CC2)NC(=O)[C@H](C)NC(=O)C(=C)NC(=O)[C@H](C)NC(=O)[C@H]([C@@H](C)CC)N[C@@H]2C=Cc3c([C@H](C)O)cc(nc3[C@H]2O)C(=O)O[C@@H]4C)n1)C(N)=O` [Thiostrepton], the nuclei count came out at 16.2.

On to `CC(=O)OC[C@H]1O[C@@H]([S-])[C@H](OC(C)=O)[C@@H](OC(C)=O)[C@@H]1OC(C)=O.CCP(CC)CC.[Au+]` [Auranofin], for which the nuclei count is 13.4.

As for `CCN(C(=O)CO)[C@H]1CN(/C(=N\C#N)Nc2cccc(OC(F)F)c2)N=C1c1ccc(Cl)c(Cl)c1`, the nuclei count is 111.

Turning to `CN1CCN(c2nc(C3=C(c4c[nH]c5ccccc45)C(=O)NC3=O)c3ccccc3n2)CC1` [Sotrastaurin (AEB071)], the nuclei count came out at 95.2 ± 3.4.

In turn, `O=C(/C=C/c1ccc(O)cc1)CC(=O)/C=C/c1ccc(O)cc1` [bis-demethoxycurcumin] registered a nuclei count of 93.2.

In the case of `C=CC(=O)Nc1cccc(Nc2nc(Nc3ccc(N4CCN(C(C)=O)CC4)cc3OC)ncc2C(F)(F)F)c1`, the nuclei count came to 57.6.

For the compound `CC(=O)NCC(=O)N1[C@@H]2CC[C@H]1c1ccc(Nc3ncc(C(F)(F)F)c(NC4CCC4)n3)cc12`, the nuclei count was found to be 16.4.

On to `C=CC(=O)Nc1cccc(Nc2nc(Nc3ccc(NC4CN(CCF)C4)cc3OC)ncc2C(F)(F)F)c1`, for which the nuclei count is 20.7.

Compound `COc1ccc(Br)cc1S(=O)(=O)NC(=O)/C=C/c1ccccc1Cc1ccc2ccccc2c1` gave a nuclei count of 104.

As for `O=C1c2ccccc2-c2nc3nonc3nc21`, the nuclei count was determined as 44.

The compound `CCCCCCCCc1ccc(-c2ccc(C(=O)O)cc2)cc1` registered a nuclei count of 108.

On to `CCCCCCCc1ccc(CCc2cccc(O)c2C(=O)O)cc1`, for which the nuclei count came to 7.35.

On to `CCCCCCCCc1ccc(CCC(N)(CO)CO)cc1` [Fingolimod (FTY720)], for which the nuclei count worked out at 18.9 ± 0.71.

In turn, `CC(C)=CCC/C(C)=C/CC/C(C)=C/CSCC(=O)O` [Farnesylthioacetic acid] registered a nuclei count of 97.9.

`C1COC(NC(C2CC2)C2CC2)=N1` [Rilmenidine hemifumarate] displayed a nuclei count of 103.

`C1COC(NC(C2CC2)C2CC2)=N1` [Rilmenidine]: the nuclei count worked out at 93.6.

Regarding `CC(C)(C)c1ccc(S(=O)(=O)/C=C/C#N)cc1`, the nuclei count was 43.7.

On to `COc1cc([C@@H]2c3cc4c(cc3[C@@H](O[C@@H]3O[C@@H]5CO[C@@H](C)O[C@H]5[C@H](O)[C@H]3O)[C@H]3COC(=O)[C@H]23)OCO4)cc(OC)c1O` [Etoposide], for which the nuclei count is 44.3 ± 2.

As to `COc1cc([C@@H]2c3cc4c(cc3[C@@H](O[C@@H]3O[C@@H]5CO[C@@H](C)O[C@H]5[C@H](O)[C@H]3O)[C@H]3COC(=O)[C@H]23)OCO4)cc(OC)c1O` [Etoposide (VP-16)], the nuclei count is 50.9.

Compound `COc1cc([C@@H]2c3cc4c(cc3[C@@H](O[C@@H]3O[C@@H]5CO[C@@H](c6cccs6)O[C@H]5[C@H](O)[C@H]3O)[C@H]3COC(=O)[C@H]23)OCO4)cc(OC)c1O` [Teniposide (Vumon)] had a nuclei count of 15.5.

Consider `CC[C@H](CO)Nc1nc(Nc2cccc(-c3ccccn3)c2)c2ncn(C(C)C)c2n1` [(R)-DRF053 dihydrochloride], for which the nuclei count amounted to 76.2.

In turn, `CC(Oc1ccc(O)cc1)(P(=O)(O)O)P(=O)(O)O` had a nuclei count of 105 ± 0.12.

In turn, `CO[C@@H]1[C@H](O)[C@@H](CO)O[C@H]1n1cnc2c(NC3CCCCC3)ncnc21` came in with a nuclei count of 102.

Take `COCC[n+]1c2c(n(Cc3cnccn3)c1C)C(=O)c1ccccc1C2=O`: the nuclei count is 14.1.

The compound `CC(=O)NNC(=O)N1Cc2ccccc2Oc2ccc(Cl)cc21` displayed a nuclei count of 94.3.

Compound `OCc1ccc(O[C@@H]2O[C@H](CO)[C@@H](O)[C@H](O)[C@H]2O)cc1` [Gastrodin (Gastrodine)] came in with a nuclei count of 94.5.

Take `CCN(CC)CCOc1ccc(Nc2ncc3cc(-c4c(Cl)cccc4Cl)c(=O)n(C)c3n2)cc1`: the nuclei count amounted to 7.54.

The compound `CSc1cccc(Nc2ncc3cc(-c4c(Cl)cccc4Cl)c(=O)n(C)c3n2)c1` yielded a nuclei count of 72.2.

In turn, `CCN(CC)CCOc1ccc(Cc2ccccc2)cc1` [DPPE fumarate] had a nuclei count of 101.

Turning to `Cc1ccc(CC2(O)CCN(CCOc3ccc(O)cc3)CC2)cc1`, the nuclei count was found to be 87.3.

For `COc1ccc(CCC(=O)c2c(O)cc(O[C@@H]3O[C@H](CO)[C@@H](O)[C@H](O)[C@H]3O[C@@H]3O[C@@H](C)[C@H](O)[C@@H](O)[C@H]3O)cc2O)cc1O` [Neohesperidin dihydrochalcone (Nhdc)], the nuclei count came to 98.7.

Take `COC(=O)[C@]12CCC(C)(C)C[C@H]1[C@H]1C(=O)C=C3[C@@]4(C)C=C(C#N)C(=O)C(C)(C)[C@@H]4CC[C@@]3(C)[C@]1(C)CC2` [Bardoxolone Methyl]: the nuclei count turned out to be 4.35.

Turning to `C[C@]12CC[C@@H](O)C[C@@H]1CC[C@@H]1[C@@H]2CC[C@]2(C)C=CC[C@@H]12` [3a, 5a-Androstenol], the nuclei count was determined as 90.5.

`Cc1ccc(C(=O)Nc2ccc(CN3CCN(C)CC3)c(C(F)(F)F)c2)cc1C#Cc1cnc2cccnn12` yielded a nuclei count of 16.3.

Consider `Cc1ccc(C(=O)Nc2ccc(CN3CCN(C)CC3)c(C(F)(F)F)c2)cc1C#Cc1cnc2[nH]ncc2c1` [GZD824 Dimesylate], for which the nuclei count turned out to be 14.1.

For `Cc1ccc(NC(=O)c2ccc(CN3CCN(C)CC3)cc2)cc1Nc1nccc(-c2cccnc2)n1` [Imatinib (STI571)], the nuclei count is 99.1.

`Cc1ccc(NC(=O)c2ccc(CN3CCN(C)CC3)cc2)cc1Nc1nccc(-c2cccnc2)n1` [Imatinib Mesylate] gave a nuclei count of 96.8.

Compound `Cc1ccc(NC(=O)c2ccc(CN3CCN(C)CC3)cc2)cc1Nc1nc(-c2cccnc2)cs1` [Masitinib (AB1010)] yielded a nuclei count of 90.7.

Regarding `Cc1ccc(NC(=O)c2ccc(CN3CCN(C)CC3)cc2)cc1Nc1nccc(-c2cccnc2)n1` [Imatinib mesylate], the nuclei count came out at 93.1 ± 2.5.

In turn, `Cc1ccc(NC(=O)c2ccc(CN3CCN(C)CC3)cc2)cc1Nc1nccc(-c2cccnc2)n1` [Imatinib] came in with a nuclei count of 101.

Regarding `Cc1ccc(NC(=O)c2ccc(CN3CC[C@H](N(C)C)C3)c(C(F)(F)F)c2)cc1Nc1nccc(-c2cncnc2)n1` [Bafetinib (INNO-406)], the nuclei count turned out to be 77.9.

The compound `CCNC(=O)Nc1ccc(-c2nc3c(c(N4CCOC[C@@H]4C)n2)CCN(C2COC2)C3)cc1` gave a nuclei count of 75.4 ± 5.5.

`O=C(O)[C@]1(Cc2cccc(Nc3nccs3)n2)CC[C@@H](Oc2cccc(Cl)c2F)CC1` had a nuclei count of 77.7 ± 2.7.

With `CC(C1=C(CCN(C)C)Cc2ccccc21)c1ccccn1` (stereo in doubt) [(S)-(+)-Dimethindene maleate], the nuclei count stood at 101.

As to `CCNC(=O)c1cc2c(-c3cc(OCCN4CCCC4)c(Cl)cc3Cl)nc(N)nc2s1`, the nuclei count worked out at 67.

Compound `NC(=O)N1c2ccccc2CC(O)c2ccccc21` (stereo not drawn) [Licarbazepine] gave a nuclei count of 104.

Consider `CCNc1nc(Nc2cc(F)c(C(=O)N3CCOCC3)cc2OC)ncc1C(F)(F)F`, for which the nuclei count is 96.2.

The compound `COc1ccc(-n2[nH]c3c4c(ncc3c2=O)CCCCC4)cc1` showed a nuclei count of 99.9.

Compound `O=C(O)c1cc(O)ccc1O` [Gentisic acid] returned a nuclei count of 103.

`COc1ccc2[nH]c(-c3ccccc3)c(CCNC(C)=O)c2c1` [2-Phenylmelatonin] registered a nuclei count of 84.5.

Regarding `N[C@@H](CSC(c1ccccc1)(c1ccccc1)c1ccccc1)C(=O)O` [S-Trityl-L-cysteine], the nuclei count is 95.

`C=CC(=O)Nc1cccc(Nc2nc(Nc3ccc(OCCOC)cc3)ncc2F)c1` showed a nuclei count of 34.7.

Regarding `Cc1cnc(Nc2ccc(OCCN3CCCC3)cc2)nc1Nc1cccc(S(=O)(=O)NC(C)(C)C)c1`, the nuclei count is 7.48 and 5.57.

Regarding `CS(=O)(=O)c1cccc(CNc2nc(Nc3ccc4c(c3)CCC(=O)N4)ncc2C(F)(F)F)c1`, the nuclei count is 45.9 ± 3.2.

In the case of `CNC(=O)c1nn(C)c2c1C(C)(C)Cc1cnc(Nc3ccc(N4CCN(C)CC4)cc3)nc1-2`, the nuclei count is 54.8 and 36.4.

`C=CCn1c(=O)c2cnc(Nc3ccc(N4CCN(C)CC4)cc3)nc2n1-c1cccc(C(C)(C)O)n1` had a nuclei count of 25.1.

`Cc1cnc(Nc2ccc(N3CCN(C)CC3)cc2)nc1Nc1cccc(S(=O)(=O)NC(C)(C)C)c1` had a nuclei count of 5.44.

With `Oc1cc2c(cc1O)[C@@H]1c3ccc(O)c(O)c3OC[C@]1(O)C2` [Hematoxylin (Hydroxybrazilin)], the nuclei count is 86.

Turning to `Cc1nn(C)c2nc(NNC(=O)Nc3cc(Cl)nc(Cl)c3)cc(C(C)C)c12`, the nuclei count is 106.

In turn, `COC(=O)C1=C(C)NC(C)=C([N+](=O)[O-])[C@H]1c1ccccc1C(F)(F)F` came in with a nuclei count of 99.5.

For `O=C(c1ccc(Cl)cc1Cl)n1nnc2ccccc21`, the nuclei count amounted to 83.2.

Consider `COc1cc(OC)c(/C=C/S(=O)(=O)Cc2ccc(OC)c(NCC(=O)O)c2)c(OC)c1`, for which the nuclei count turned out to be 16.3 ± 1.4.
